BAZ2B block = qHTS Assay for Inhibitors of BAZ2B; Potency, µM (highest dose often 114 µM), for the others: at the top dose activity change, negative = inhibition, most hits filed as inhibitors; Bromodomain adjacent to zinc finger domain protein 2B (Homo sapiens), Q9UIF8; AlphaScreen BAZ2B-H3K14Ac peptide displacement; AID 504333, 2011; actives 4.4% (n = 360,000); note: % is set by controls: 0 for no effect and ±100 for the full control effect; nearly all actives have a fitted effect of over 60% in size
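Inhibition is scored as reduced AlphaScreen emission. The BAZ2B/b-H3(5-23)K14Ac complex (50 nM each) in PBS pH 7.4, 0.01% Tween-20 meets compound (up to 110 uM) for 30 min at RT before bead addition.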
JMJD2A Tudor = qHTS Assay for Inhibitors of JMJD2A-Tudor Domain. Potency, µM (titrated, usually from 114 µM), for inactives: top-dose activity change, negative = inhibition, most hits filed as inhibitors. AID 504339, 2011. AlphaScreen JMJD2A-Tudor / H3K4me3 peptide binding. actives 4.4% (n = 390,000); note: % is set by controls: 0 for no effect and ±100 for the full control effect; nearly all actives have a fitted effect of over 50% in size
L3MBTL1 inh = qHTS Assay for the Inhibitors of L3MBTL1 | Potency, µM (top dose mostly 57.1 µM), for the others: at the top dose activity, negative = inhibition, actives largely listed as inhibitors | AlphaScreen L3MBTL1–H3K9me1 peptide binding | actives 0.66% (n = 230,000); note: % is set by controls: 0 for no effect and ±100 for the full control effect; nearly all actives have a fitted effect of over 60% in size
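L3MBTL1 (50 nM) pre-complexed 30 min with biotinylated H3(1-15)K9me1 peptide (75 nM), then compounds added for 30 min at room temperature; AlphaScreen streptavidin donor/nickel chelate acceptor beads (10 ug/mL final) read after 30 min dark incubation.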
VDR inh = Inhibitors of the vitamin D receptor (VDR): qHTS; Vitamin D3 receptor (Homo sapiens), P11473; VDR-SRC2-3 peptide fluorescence polarization, 2 h; Potency, µM, for the others: max response, negative = inhibition, hits mostly inhibitors; actives 0.93% (n = 400,000); AID 504847, 2011; note: % is set by controls: 0 for no effect and ±100 for the full control effect
Target sequence (P11473 whole entry, looked up): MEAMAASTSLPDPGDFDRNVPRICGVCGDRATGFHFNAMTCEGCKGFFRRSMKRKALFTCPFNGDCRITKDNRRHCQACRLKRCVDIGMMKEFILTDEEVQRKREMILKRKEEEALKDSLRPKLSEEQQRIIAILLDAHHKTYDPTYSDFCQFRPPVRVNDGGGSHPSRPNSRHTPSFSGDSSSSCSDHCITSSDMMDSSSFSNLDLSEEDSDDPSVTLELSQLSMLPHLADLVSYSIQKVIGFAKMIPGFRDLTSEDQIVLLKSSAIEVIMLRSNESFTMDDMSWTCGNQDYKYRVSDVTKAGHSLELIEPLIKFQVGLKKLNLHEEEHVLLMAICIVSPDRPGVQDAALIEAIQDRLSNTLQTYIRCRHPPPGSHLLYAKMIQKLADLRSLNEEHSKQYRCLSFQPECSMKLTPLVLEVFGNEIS
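Compounds are added to VDR with labelled SRC2-3 coactivator peptide and held 2 h at room temperature. Inhibition of the VDR–peptide interaction is then read as a change in fluorescence polarization.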
PLK1 PBD inh = qHTS for Inhibitors of PLK1-PDB (polo-like kinase 1 - polo-box domain): Primary Screen. Serine/threonine-protein kinase PLK1 (Homo sapiens), P53350. Potency, µM, without a hit: max response, negative = inhibition, usual class: inhibitors. Plk1 PBD binding of FITC phosphopeptide, fluorescence polarization. actives 2.8% (n = 360,000); note: series mostly up to about 57 µM; % is set by controls: 0 for no effect and ±100 for the full control effect; nearly all actives have a fitted effect of over 65% in size
HP1b binding inh = HTS for Inhibitors of HP1-beta Chromodomain Interactions with Methylated Histone Tails; Chromobox protein homolog 1 (Homo sapiens), P83916; AlphaScreen HP1-beta / biotin-H3K9me3 peptide binding; Potency, µM (top dose mostly 114 µM), without a hit: top-dose activity change, negative = inhibition, hits mostly inhibitors; actives 0.56% (n = 390,000); AID 540317, 2011; note: nearly all actives have a fitted effect of over 70% in size
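Compound inhibition of the preformed complex between 50 nM HP1-beta and 50 nM biotinylated H3K9me3 peptide was read by AlphaScreen. Buffer was PBS pH 7.4 with 0.01% Tween-20. Incubations ran 30 min at room temperature, with 10 ug/mL donor/acceptor beads.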
An asterisk follows results filed as active; u = inconclusive; x = no result shown; [ ] = remark or other dose. A selection: hits, their analogues and other compounds. The true share with any hit is near 6.9%. Calls come from the whole dose curve; as a rule, active = well fitted curve in the direction sought with a large enough effect; inconclusive = small, poorly fitted or top-dose-only effect, or another doubt; inactive = no such curve, though single readings can be large; an effect the other way counts as inactive or inconclusive. Potency is the fitted concentration of half-maximal effect.

SMILES	BAZ2B block	JMJD2A Tudor	L3MBTL1 inh	VDR inh	PLK1 PBD inh	HP1b binding inh
COc1ccc(NC(=O)c2c(NCc3cccc(OC)c3)sc3c2CCCC3)cc1	-35%	u	x	5%	x	13%
Cc1cccc(N2CCN(S(=O)(=O)c3ccc4c(c3)NC(=O)CS4)CC2)c1C	-20%	u	x	-14%	27µM*	-20%
CC(=O)c1c(C)[nH]c(C(=O)N2CCCCCC2)c1C	50µM*	-35%[11.4 µM]	-7%	-28%	2.7µM*	u
CC(C)(C)c1ccccc1OCCCCCNCCO	u	3.2µM*	2%	-9%	-1%	u
COc1cc(C(=S)N2CCOCC2)cc(OC)c1OC(=O)Cc1ccc(F)cc1	u	79µM*	3%	u	7.5µM*	u
O=C1C=C(c2ccccc2Oc2ccccc2)C[C@@H](c2ccc(F)cc2)C1	x	x	x	x	-9%	x
COc1cccc(-c2nc(N3CCCCC3C)c3ccccc3n2)c1O (stereo not drawn)	u	40µM*	-7%	10%	2%	-36%
COCC(C)NCc1cccc2ccccc12 (stereo not drawn)	-37%	32µM*	5%	9%	0%	-14%
O=C(/C=C/c1ccccc1)NNC(=O)c1ccco1	3%	4%	x	-8%	1%	28%
Cc1cccc(NC(=O)c2c(NC(=O)c3ccccc3)sc3c2CCC3)c1	-1%	21%	x	-8%	x	108%
CC1=C(C(=O)O)N2C(=O)[C@@H](NC(=O)C(N)c3ccccc3)[C@H]2SC1 (stereo partly drawn)	x	x	x	-16%	x	x
CCN1C(=O)/C(=C2\SC(=S)N(NC(=O)c3ccccc3O)C2=O)c2ccccc21	25µM*	1.8µM*	u	12%	-29%	22µM*
CC(=O)n1nc(-c2ccc(Cl)cc2)nc1NCc1ccco1	2%	u	x	u	21µM*	-8%
O=C(COC(=O)c1ccc2ncsc2c1)NC(=O)c1ccccc1	79µM*	25µM*	-6%	-2%	-6%	-9%
COc1cccc(-c2nccc(NCCc3c[nH]c4ccc(OC)cc34)n2)c1	x	x	x	0%	x	x
O=S(=O)([N-]c1nc2ccccc2nc1-[n+]1ccc(-c2ccncc2)cc1)c1ccccc1	-19%	-10%	-9%	8%	17µM*	9%
c1ccc(Sc2ncccn2)nc1	-2%	-9%	7%	-10%	27µM*	17%
CCOC(=O)C(Cc1ccccc1)C(=O)c1ccco1 (stereo not drawn)	0%	-13%	7%	3%	-2%	28%
[N-]=C=C1C(=O)NC(=O)C([n+]2ccc(-c3ccncc3)cc2)C1c1ccccc1C(F)(F)F (stereo not drawn)	u	-6%	x	28µM*	u	22%
COc1ccc(Nc2nnc(-c3ccc(C)c(S(=O)(=O)NCc4nc5ccccc5[nH]4)c3)c3ccccc23)cc1	-7%	-20%	x	-24%	x	32%
C#CCOCCOCCOCCNc1nc(N2CCN(C(=O)[C@H](CO)n3cc([C@@H](N)C(C)C)nn3)CC2)nc(N2CCN(C(=O)[C@H](CO)n3cc([C@@H](N)C(C)C)nn3)CC2)n1	x	79µM*	x	-25%	1%	23%
COc1ccccc1C(=O)Nc1nc(-c2ccc(S(=O)(=O)N3CCOCC3)cc2)cs1	-3%	-8%[57.1 µM]	x	-14%	u	20%

Source: PubChem (National Center for Advancing Translational Sciences (NCATS))
